# Screens from PubChem BioAssay.
# Shown are actives, neighbours in structure and some others; about 27% of the full set was active somewhere.
# Cav3 T inh: human Cav3.2 channel inhibition, primary screen; Cav3.2-expressing cells, Fluo-4 calcium fluorescence FDSS; active compounds read low; B-score at 10 µM; hit rate 4% among 100,000; AID 449739;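 active means single-dose well whose peak fluorescence ratio is a statistical outlier from its plate by either plate-standardised score or position-corrected B-score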
# CYP2C19 inhib: blocks human cytochrome P450 2C19; inhibition, % at 5 µM; AID 778; P33261; CYP2C19 Supersomes, luciferin-H EGE luminescence, 30 min; hit rate 21% among 96,000;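 active means CYP2C19 inhibition above a set limit at 5 µM in the primary screen, cut at about 50% in these data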;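 further: plate controls were negative control wells for no effect and 2.5 mM tranylcypromine positive control for full effect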
# Target sequence (P33261 whole entry, looked up): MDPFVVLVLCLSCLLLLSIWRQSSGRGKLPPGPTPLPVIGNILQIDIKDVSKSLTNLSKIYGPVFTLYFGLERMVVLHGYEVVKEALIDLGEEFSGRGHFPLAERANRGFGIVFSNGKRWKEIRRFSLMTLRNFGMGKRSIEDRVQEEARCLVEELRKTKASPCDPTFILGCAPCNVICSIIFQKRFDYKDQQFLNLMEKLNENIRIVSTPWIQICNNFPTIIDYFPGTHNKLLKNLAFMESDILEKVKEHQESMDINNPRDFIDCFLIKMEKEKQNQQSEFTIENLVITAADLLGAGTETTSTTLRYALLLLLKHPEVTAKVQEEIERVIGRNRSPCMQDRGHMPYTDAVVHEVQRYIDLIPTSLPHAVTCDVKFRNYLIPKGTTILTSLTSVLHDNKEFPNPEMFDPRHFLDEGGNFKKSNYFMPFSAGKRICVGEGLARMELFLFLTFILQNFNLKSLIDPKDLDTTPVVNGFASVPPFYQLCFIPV
# CYP2C9 activ: increases human cytochrome P450 2C9 activity. P11712. recombinant CYP2C9, luciferin-H conversion, luminescence; active compounds read high; factor 1 = untreated enzyme, 0 = blocked. activation factor at 5 µM. hit rate 1.4% among 96,000;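 active means activation factor of 2 or more for CYP2C9 at a 5 µM dose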;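 further: 0 = sulfaphenazole-blocked wells and 1 = vehicle-only wells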
# CYP2C19 act: cytochrome P450 2C19 (human) activation; activation factor at 5 µM; AID 1025; 96,000 tested, under 10 active; recombinant CYP2C19, luciferin-H EGE luminescence; active compounds read high; 0 = fully inhibited enzyme, 1 = untreated enzyme;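 active means activation factor of at least 2 at 5 µM in the primary screen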;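 further: 0 = wells with 2.5 mM tranylcypromine and 1 = vehicle-only wells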
# CYP2C9 inhib: blocks human cytochrome P450 2C9; P11712; inhibition, % at 5 µM; CYP2C9 Supersomes, luciferin-H conversion, luminescence; hit rate 20% among 96,000;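 active means blocking of liver enzyme CYP2C9 beyond about 50% at 5 µM, limit read from the data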
# * = called active by the depositor; nt = no result shown.
SMILES,Cav3 T inh,CYP2C19 inhib,CYP2C9 activ,CYP2C19 act,CYP2C9 inhib
Cc1noc(C)c1C(=O)Nc1sc(C)c(C)c1C#N,0.46,10,0.4,0.9,62*
CCOc1ccc(N2C(=O)Nc3ccccc3C2(O)C(=O)NCc2ccc3c(c2)OCO3)cc1 (stereo not drawn),-1.6,19,2.4*,0.8,-141
CS(=O)(=O)C1=C(O)C(=O)N(c2ccccc2)C1c1ccccc1 (stereo not drawn),-0.22,51*,0.9,0.5,12
COC(=O)CN(c1ccccc1F)S(=O)(=O)c1ccccc1,0.22,21,0.5,0.8,45
O=S(=O)(Nc1ccc2c(c1)OCCO2)c1ccc2oc3ccccc3c2c1,-5.9*,100*,0,0,98*
CC(=O)NC1=NN(C(C)=O)C2(CCCCC2)S1,0.069,nt,nt,nt,nt
Cc1ccc(S(=O)(=O)NCCC(=O)O)cc1,0.017,2,1.2,1,-21
COc1ccc(OC)c(-n2c(SCC(C)=O)nnc2-c2cccc(S(=O)(=O)N(C)C)c2)c1,2.1,14,0.8,0.9,17
O=C(O)/C(=C\c1ccco1)NC(=O)c1cccc2ccccc12,0.57,14,0.9,0.9,9
CCC(=O)c1ccc(O)c(CC=C(C)C)c1,-0.4,58*,0.4,0.4,64*
Cc1ccccc1-c1ccc(C(=O)Nc2cccc(F)c2)o1,-2.1,nt,nt,nt,nt
CCOC(=O)c1c(NC(=O)c2cccs2)sc2c1CCCC2,-0.043,3,1,1,0
COc1cc(NS(=O)(=O)c2ccc3c(c2)oc(=O)n3C)cc(OC)c1OC,-0.23,46,0.3,0.5,71*
Cn1c(CNC(=O)c2ccc(Cl)c(Cl)c2)nnc1SCC(=O)Nc1sc2c(c1C#N)CCCC2,-0.33,11,0.8,0.9,21
CC12C=CC3(CN(Cc4ccccc4)C(=O)C3C1C(=O)NCc1ccco1)O2 (stereo not drawn),-0.35,-2,1,1,2
CC(Oc1ccc(Cl)cc1Cl)C(=O)Nc1ncccn1 (stereo not drawn),-0.053,69*,0.8,0.3,19
COC(=O)[C@@H]1C[C@@]2(O)[C@H](O)[C@H](O)[C@H](O)C[C@H]2N1Cc1ccc(-c2ccccc2)cc1,0.006,nt,nt,nt,nt
N#Cc1c(NC(=O)CN2C(=O)c3ccccc3C2=O)oc(-c2ccccc2)c1-c1ccccc1,-4*,nt,nt,nt,nt
CCOC(=O)N1CCN(C(=O)Nc2cccc(Cl)c2)CC1,0.42,61*,0.8,0.4,18
O=C1OC(NC(=O)c2ccccc2)C(n2cc(CO)nn2)=C1Cl (stereo not drawn),0.21,13,0.3,0.9,66*
CCSc1nc2c(c(=O)n1CC)SC(C)C2 (stereo not drawn),-1.2,19,0.8,0.8,19
O=C(O)CCNS(=O)(=O)c1ccc(Oc2ccccc2)cc1,-0.012,0,0.9,1,12
CCOC(=O)c1sc(NC(=O)C(CC)Sc2nnc3c4ccccc4n(C(C)C)c3n2)nc1C (stereo not drawn),-1.4,35,0.3,0.6,66*
Cn1c(=O)c(-c2ccccc2N)nc2ccccc21,0.25,10,0.8,0.9,16
CCN1CCN(CC(=O)Nc2ccccc2)C(=O)C1=O,-0.55,6,1,0.9,4
SMILES,Cav3 T inh,CYP2C19 inhib,CYP2C9 activ,CYP2C19 act,CYP2C9 inhib
CC1(c2ccc3c(c2)OCO3)NC(=O)N(CC(=O)Nc2ccc(N3CCOCC3)cc2)C1=O (stereo not drawn),-0.09,20,0.4,0.8,59*
CN(c1ccccc1C(=O)Nc1ccc2c(c1)OCCO2)S(C)(=O)=O,0.023,nt,nt,nt,nt
CN1CCN(Cc2nc3c(c(=O)[nH]c(=O)n3C)n2Cc2c(F)cccc2Cl)CC1,0.49,-16,1.1,1.2,-11
O=C(CN(CCO)c1ccccc1)NC12CC3CC(CC(C3)C1)C2,-1.9,37,0.9,0.6,6
Cc1ccc(C(=O)NCc2ccco2)cc1S(=O)(=O)Nc1cccc(C)c1C,0.59,-39,1.2,1.4,-17
COc1ccc(C(CC(=O)O)NC(=O)c2cccs2)cc1 (stereo not drawn),0.073,4,1,1,0
CCOc1ccc(-c2nn3c(-c4ccccc4)nnc3s2)cc1,0.62,29,0.8,0.7,24
Cc1ccc(-c2cc(C(F)F)nc(NCC3CCCO3)n2)cc1 (stereo not drawn),-3.3,nt,nt,nt,nt
O=P(COc1ccccc1)(c1ccccc1)c1ccccc1,-0.97,45,0.3,0.6,72*
O=C(CCCN1C(=O)c2ccccc2C1=O)NC1CCCCCC1,0.065,44,0.6,0.6,39
CCOC(=O)c1[nH]cnc1C(=O)NC(C)C,0.31,nt,nt,nt,nt
Clc1ccc(-c2noc(CSc3nnc(-c4ccncc4)n3-c3ccccc3)n2)cc1,-4.9*,66*,0.3,0.3,72*
CCC(CC)NC(=O)Cc1ccccc1[N+](=O)[O-],0.8,26,0.9,0.7,5
Cc1noc(C)c1S(=O)(=O)N(CC(=O)NCc1ccc2c(c1)OCO2)c1ccc(C(C)C)cc1,-4.7,63*,0.9,0.4,14
Cc1ccc(OC(=O)CCC(=O)Nc2ccc(S(=O)(=O)Nc3cc(C)on3)cc2)cc1,1.1,nt,nt,nt,nt
CC(C)Cn1c(-c2ccccc2F)n[nH]c1=S,0.39,81*,0.5,0.2,46
Cc1ccc(-c2nnc(SCC(=O)CC(=O)Nc3ccccc3)n2-c2ccccc2)cc1,0.0027,3,0.8,1,20
COc1ccc(C(=O)/C=C/Nc2cc(C)on2)cc1,1.5,58*,0.6,0.4,36
O=C(CN(C1CCCCC1)S(=O)(=O)c1ccc(F)cc1)Nc1ccc2c(c1)OCO2,-5.6*,nt,nt,nt,nt
O=S1(=O)C=CC(Nc2ccccc2)C1 (stereo not drawn),0.2,-4,1,1,-2
CC12CCC(C(=O)O)(c3nc(C#N)c(C#N)nc31)C2(C)C (stereo not drawn),-0.025,-13,1.1,1.1,-7
Cc1sc2c(=O)n3c(nc2c1C(=O)NCCCN1CCOCC1)CCCCC3,1.4,86*,0.1,0.1,90*
CC(C(=O)NCC1CCCO1)N(C(=O)c1snc(C(N)=O)c1N)c1cccc(F)c1 (stereo not drawn),1.2,16,0.7,0.8,26
CS(=O)(=O)N(CC(=O)NC1CC2CCC1C2)c1cccc(C(F)(F)F)c1 (stereo not drawn),-0.49,43,0.8,0.6,22
CCOc1ccccc1C(=O)NC1CC2CCCC(C1)N2Cc1nnnn1Cc1ccco1 (stereo not drawn),3.4,88*,0,0.1,98*
COc1ccc(-c2nc(CS(=O)CC(=O)NC3CCCc4ccccc43)c(C)o2)cc1OC (stereo not drawn),-0.48,56*,0.1,0.4,88*
Cc1onc(-c2c(Cl)cccc2Cl)c1C(=O)Nc1ccc2c(c1)OCCO2,-0.055,54*,0.1,0.5,88*
O=C(c1c(Cl)cccc1Cl)N1CCN(c2ccccn2)CC1,1.3,37,0.4,0.6,63*
O=C(CCNc1ccc(F)cc1)c1ccco1,-0.013,65*,1,0.3,-1
CCCN(CCC)C(=O)CSc1nc2ccccc2c(=O)n1C1CCCC1,-5.6*,31,0.4,0.7,65*
